In the library only some 4% were active in any assay of this set; here they are far more common.
Mtb betalactam – beta-lactam sensitization of Mtb H37Rv; M. tuberculosis H37Rv growth with meropenem, percent inhibition; inhibition, % at 25 µM; 330,000 tested, 0.27% active; AID 434955;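 note: growth measured after seven days incubation then overnight dye step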
FBA Mtb inh – inhibitors of M. tuberculosis fructose-bisphosphate aldolase; P9WQA3; purified M. tuberculosis FBA, fluorescence read-out; 360,000 tested, 2.3% active; inhibition, % at 1 µM; in the data active = inhibition above about 27%
Target sequence (P9WQA3 whole entry, looked up): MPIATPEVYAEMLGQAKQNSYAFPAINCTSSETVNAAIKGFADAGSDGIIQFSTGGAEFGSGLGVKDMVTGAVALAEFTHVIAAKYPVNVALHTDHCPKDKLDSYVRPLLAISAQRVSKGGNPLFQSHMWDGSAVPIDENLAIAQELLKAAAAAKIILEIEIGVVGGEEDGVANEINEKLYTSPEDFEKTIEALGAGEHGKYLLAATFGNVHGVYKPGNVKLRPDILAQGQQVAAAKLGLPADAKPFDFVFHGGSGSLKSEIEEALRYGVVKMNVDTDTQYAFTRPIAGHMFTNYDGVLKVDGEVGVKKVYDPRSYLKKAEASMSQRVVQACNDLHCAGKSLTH
RecA intein inh – blocks M. tuberculosis RecA intein splicing; cell-free RecA intein splicing, fluorescence; inhibition, % (test concentration not listed); 290,000 tested, 0.75% active; AID 2221; in the data active = inhibition above about 30%; inconclusive = no clear call, values can overlap the other calls
Mtb UGM inh – Mtb UDP-galactopyranose mutase inhibition. purified UGM, fluorescence polarization probe displacement. P9WIQ1. AID 504406. inhibition, % at 10 µM. 320,000 tested, 0.06% active; in the data active = inhibition above about 10%, passing the limit was not always enough; inconclusive = no clear call, values can overlap the other calls
GDH-TPI inh – GDH-TPI coupled enzyme inhibition counter-screen; GDH-TPI coupled enzyme counterscreen, NADH absorbance; inhibition, % at 4.8 µM; 360,000 tested, 1.2% active; in the data active = inhibition above about 30%
Rv3671c protease – inhibits the M. tuberculosis serine protease Rv3671c; P9WHR9; 320,000 tested, 0.048% active; inhibition, % at 5.96 µM; in the data active = inhibition above about 38%;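 note: extracellular domain of Rv3671c used as enzyme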
GFP chromo cs – counter-screen GFP chromophore formation inhibition; shares compounds with RecA intein inh; cell-free GFP chromophore formation, fluorescence; EC50, µM; 2,100 tested, 83% active; AID 434968
Each line names hits and unclear results; the compound was inactive in the other large screens (follow-up assays come after a bar, where shown). Unless noted, the rule behind the calls is not given here.

COc1ccc(-n2cc(CN3CCCC3)c(-c3cccc(F)c3)n2)cc1	none
Cc1ccc(CNC(=O)c2ccc(N(C)S(=O)(=O)c3ccccc3)cc2)cc1	RecA intein inh 37 | GFP chromo cs inactive
CC(O)(c1cccnc1)c1nc(-c2ccoc2)cs1 (stereo unspecified)	none (no result: Mtb betalactam, RecA intein inh, Mtb UGM inh, Rv3671c protease)
CCCCn1c(N)c(N(CC(C)C)C(=O)c2cccc(-n3cnnn3)c2)c(=O)[nH]c1=O	none
Cc1[nH]n(-c2ccccc2)c(=O)c1/C=N/NC(=O)c1ccc(O)cc1O	RecA intein inh 40.8, GDH-TPI inh 35.7 | GFP chromo cs 2.81
O=C(Cn1cc(CNC(=O)C2CCCCC2)nn1)Nc1cc(C(F)(F)F)ccc1Cl	none (no result: RecA intein inh)
N=c1c2c(ncn1Cc1ccco1)Oc1ccc3ccccc3c1C2c1ccccc1 (stereo unspecified)	RecA intein inh 30 | GFP chromo cs 33
COC(=O)c1sc(N)c(C(=O)OC)c1Cn1ncc(Cl)c(Cl)c1=O	RecA intein inh 31.5 | GFP chromo cs 1.6
C/C(=N\OCC(=O)OC(C)C(=O)Nc1ccc(C)c(S(=O)(=O)N2CCOCC2)c1)c1ccc2c(c1)OCO2 (stereo unspecified)	none (no result: Mtb betalactam, RecA intein inh, Mtb UGM inh, Rv3671c protease)
O=C1/C(=C\c2cc([N+](=O)[O-])ccc2O)SC(=S)N1Cc1ccc(Cl)cc1	RecA intein inh 51.8 | GFP chromo cs 35.3
Clc1ccc(CSC(Cn2ccnc2)c2ccc(Cl)cc2Cl)cc1 (stereo unspecified)	RecA intein inh 42 | GFP chromo cs 23
O=C1C=C(c2ccc3c(c2)oc2ccccc23)C[C@@H](c2ccc3c(c2)OCO3)C1	none (no result: RecA intein inh)
COc1ccccc1-c1cc(C(F)(F)F)nc(S(C)(=O)=O)n1	RecA intein inh 50 | GFP chromo cs 31
COc1ccccc1-c1cc(C(F)(F)F)nc(S(=O)(=O)CCCC(=O)NCc2ccc(F)cc2)n1	RecA intein inh 47 | GFP chromo cs 7.7
CCCCCCCCCCOC(=O)Cn1c(COc2ccccc2OC)[n+](C)c2ccccc21	RecA intein inh 49 | GFP chromo cs 12
O=C(C[C@H]1C(=O)N(Cc2ccccc2)C[C@@H]1Cc1ccccc1)Nc1ccc(Br)cc1	none (no result: Mtb betalactam, RecA intein inh, Mtb UGM inh, Rv3671c protease)
CCCCCCCCCCOC(=O)Cn1c(COc2ccccc2C)[n+](C)c2ccccc21	RecA intein inh 57 | GFP chromo cs 7.6
CC(=O)Nc1ccc(-c2noc(-c3csc([C@@H]4C[C@H](O)[C@@H](CO)O4)n3)n2)cc1	none (no result: Mtb betalactam, RecA intein inh, Mtb UGM inh, Rv3671c protease)
Cc1ccc2c(C)c(C(=O)Nc3cccnc3)oc2c1C	none (no result: Mtb betalactam, RecA intein inh, Mtb UGM inh, Rv3671c protease)
CC1(C(=O)NS(=O)(=O)c2ccccc2)CCN1C(=O)CC1CC1 (stereo unspecified)	none (no result: Mtb betalactam, RecA intein inh, Mtb UGM inh, Rv3671c protease)
CCOc1ccc2nc(S(=O)(=O)NC(=O)C3(C)CCN3C(=O)CCc3cccs3)sc2c1 (stereo unspecified)	none (no result: Mtb betalactam, RecA intein inh, Mtb UGM inh, Rv3671c protease)
O=C(NC1=C(Nc2ccc(Cl)cc2)C(=O)c2ccccc2C1=O)c1ccccc1	RecA intein inh 49.2 | GFP chromo cs 24.9
O=[N+]([O-])c1ccc2[nH]c(O)c(N=NC(=S)NCC3CCCO3)c2c1 (stereo unspecified)	none (no result: Mtb UGM inh)
COCCNC(=O)/C(C#N)=C/c1c(N2CCN(c3ccccc3)CC2)nc2c(C)cccn2c1=O	none
CCOC(=O)c1c(NC(=S)N2CCCCC2)sc2c1CCN(C(=O)OCC)C2	RecA intein inh 33 | GFP chromo cs 25
Cc1ccc(NC(=O)CCNS(=O)(=O)c2ccccc2F)cc1S(=O)(=O)N1CCOCC1	none
CC(C)(C)c1ccc(-n2nc(C#N)c(Cl)cc2=O)cc1	RecA intein inh 93 (no result: Mtb betalactam, Mtb UGM inh, Rv3671c protease) | GFP chromo cs 2.6
CCC(=O)Nc1ccccc1C(=O)OCC(=O)Nc1ccc(S(N)(=O)=O)cc1	none
CC(C)Nc1ccc(Nc2ccccc2)cc1	RecA intein inh 36.2 | GFP chromo cs inactive
CCCCc1cc(=O)oc2c(C)c(OCC(=O)N3C[C@H]4C[C@@H](C3)c3cccc(=O)n3C4)ccc12	none
CCC(C)n1c(O)c(/C=N/Nc2ccccc2)c(=O)[nH]c1=S (stereo unspecified)	none
O=C1C=C(N(CCO)Cc2ccccc2)c2ccccc2C1=O	RecA intein inh 88.4 (no result: Mtb betalactam, Mtb UGM inh, Rv3671c protease) | GFP chromo cs 0.603
CCc1nc(C)cn1S(=O)(=O)c1ccc([N+](=O)[O-])cc1	none
Cc1ccc(NC2=C/C(=N/S(=O)(=O)c3cccs3)c3ccccc3C2=O)cc1	RecA intein inh 31.0 | GFP chromo cs 0.139
CC(=O)Nc1cccc(NC(=O)C2CCCO2)c1 (stereo unspecified)	none (no result: Mtb betalactam, RecA intein inh, Mtb UGM inh, Rv3671c protease)
O=C1C(Nc2cccc(O)c2)=C(N2CCCCC2)C(=O)c2ccccc21	RecA intein inh 79 | GFP chromo cs 3
Cc1cc(C)c2c(c1)-c1c(ssc1=S)C(C)(C)N2C(=O)CSc1nncn1C	RecA intein inh 45.8 | GFP chromo cs 9.77
CC(=O)n1cc(N(C(=O)CCl)c2ccc([N+](=O)[O-])cc2)c2ccccc21	RecA intein inh 90.3 | GFP chromo cs 2.28
CC(C)(C)C(=O)N/C(N)=N/c1nc2ccccc2o1	none
Cc1nc(COC(=O)c2cc(O)c3ccccc3c2O)cs1	RecA intein inh 56.0 (no result: Mtb betalactam, Mtb UGM inh, Rv3671c protease) | GFP chromo cs 6.2
Cc1ccsc1/C=N/Nc1nc(Cl)c(Cl)cc1Cl	none
CC(C)CC(N)c1csc(NC(=O)c2cc(C(C)(C)C)nn2Cc2ccccc2)n1 (stereo unspecified)	none (no result: Mtb betalactam, RecA intein inh, Mtb UGM inh, Rv3671c protease)
Cc1cccc(Cn2nnc3c2C(=O)c2ccccc2C3=O)c1	RecA intein inh 37 | GFP chromo cs 9.9
Cc1ccc(N2C(=O)NC(=O)/C(=C/c3ccc(OC(=O)c4cccs4)cc3)C2=O)cc1	RecA intein inh 34 | GFP chromo cs 0.82
Cc1cc(/C(=N/O)C(C)(C)NO)ccc1Cl	none
COC(=O)CS(=O)(=O)c1nnc([C@H](Cc2ccccc2)NC(=O)OC(C)(C)C)o1	RecA intein inh 68.7 | GFP chromo cs 14.5
COc1ccc(C)cc1NC(=O)CSc1nnc(-c2cc(C)[nH]n2)n1N	none
Cc1ccc(Sc2oc(/C=N/n3cnnc3)cc2Br)cc1	RecA intein inh 62 | GFP chromo cs 35
Cc1nn(-c2ccccc2)c(Cl)c1/C=N/Nc1nc2ccccc2[nH]1	none
C=CCn1c(-c2cccc(OC)c2)n[nH]c1=S	none
N=C(N)SCc1cn(-c2ccccc2)nc1-c1ccc(Br)cc1	RecA intein inh 39.6 (no result: Mtb betalactam, Mtb UGM inh, Rv3671c protease) | GFP chromo cs 20.5
Cc1ccc(S(=O)(=O)Nc2ccc(Cl)cn2)cc1	none
COc1ccc(CNC(=O)c2c(C)oc3c2C(=O)c2ccccc2C3=O)cc1	RecA intein inh 57.8 | GFP chromo cs 23.4
Cc1ccc(C(c2c(C)[nH][nH]c2=O)c2c(C)[nH][nH]c2=O)cc1[N+](=O)[O-]	RecA intein inh 99.1 | GFP chromo cs 0.495

Source: PubChem
